The list is not random: actives were taken first. Their share in the collection is about 1.8%.
Sa ugtP lethal: compounds lethal to S. aureus RN4220 ugtP deletion mutant; actives 0.54% (n = 330,000); OD600 growth, 16 h; growth inhibition, % (test concentration not listed); in the data active = growth inhibition above about 68%
PfHsp40 rescue: restores yeast growth despite PfHsp40 toxicity; AID 504582; actives 0.68% (n = 340,000); S. cerevisiae expressing PfHsp40, growth rescue, ATP luminescence; growth rescue, % at 12.5 µM; in the data active = growth rescue above about 28%, passing the limit was not always enough;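 also: yeast W303a lacking pdr1 and pdr3 grown in galactose medium; growth measured after three days at 30 °C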
Sa RN4220 lethal: S. aureus RN4220 growth inhibition; OD600, 16 h; inhibition, % (no concentration beside the values); actives 0.33% (n = 330,000); AID 1259311; in the data active = inhibition above about 85%
DUSP3 inh: blocks human VHR1 dual specificity phosphatase; P51452; recombinant VHR phosphatase, pNPP absorbance; inhibition, % at 13.3 µM; actives 0.52% (n = 290,000); AID 1654; in the data active = inhibition above about 50%
Target sequence (P51452 whole entry, looked up): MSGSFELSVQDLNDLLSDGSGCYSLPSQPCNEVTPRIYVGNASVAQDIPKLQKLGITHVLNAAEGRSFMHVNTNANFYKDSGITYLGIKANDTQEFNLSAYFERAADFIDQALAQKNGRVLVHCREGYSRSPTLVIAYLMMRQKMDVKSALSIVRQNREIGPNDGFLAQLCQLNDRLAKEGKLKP
Mtb hypoxia rep: reduces hypoxia-regulated biosensor signal in M. tuberculosis. M. tuberculosis hypoxia-regulated fluorescent reporter, fluorescence. fluorescence inhibition, % (test concentration not listed). actives 0.1% (n = 300,000); in the data active = fluorescence inhibition mostly above about 23%, no sharp cut-off; inactive = mostly below about 17%
PriA SSB inh: blocks PriA binding to SSB C-terminal tail; inhibition, % at 33 µM; actives 0.6% (n = 430,000); AlphaScreen SSBct-PriA binding, biotinylated peptide; in the data active = inhibition mostly above about 37%, no sharp cut-off; inactive = mostly below about 20%
Hits are given with their value; i = inactive; nt = not tested or not shown; + = active, no number; ! = not confirmed by another sample.

SMILES	Sa ugtP lethal	PfHsp40 rescue	Sa RN4220 lethal	DUSP3 inh	Mtb hypoxia rep	PriA SSB inh
S=C(NCCN1CCOCC1)Nc1ccc(Cl)cc1Cl	i	i	i	i	i	i
COc1ccc(C(=O)Nc2nc(-c3ccccn3)cs2)cc1OC	nt	nt	nt	nt	nt	114
O=C(Cc1n[nH]c(=O)c2ccccc12)OCC(=O)c1ccc2c(c1)OCCO2	i	95.7	i	i	i	i
COc1ccc(S(=O)(=O)Nc2c(C(=O)O)[nH]c3ccccc23)c(OC)c1	i	i	i	i	i	i
CCOc1ccc2oc(C(=O)OCC(=O)N3C(C)CCCC3C)c(C)c2c1 (configuration not stated)	i	i	i	nt	25	i
COc1ccc2nc(C)cc(N/N=C/c3ccc(F)cc3)c2c1	nt	i	nt	i	nt	nt
O=C(CSc1ncc(-c2ccc(Cl)c(Cl)c2)n1Cc1ccccc1)Nc1cccc(Cl)c1	nt	nt	nt	nt	nt	i
Cc1ccc(C(=O)N/C(=C/c2ccco2)C(=O)NCCCn2ccnc2)cc1	i	i	i	i	i	i
Cc1ccc(Cn2ccc(=O)c(Cc3c(Cl)cccc3Cl)c2C)cc1	101	i	100	i	i	i
COc1ccc2cc(C(=O)NCCCN3CCCC3=O)[nH]c2c1	i	i	i	i	i	40
COc1ccccc1/C=C/C=Nn1c(-c2ccc(Cl)cc2)n[nH]c1=S	i	nt	i	nt	i	i
O=C(CSc1ccccc1)N(CCCn1ccnc1)c1nc2c(Cl)cccc2s1	nt	nt	nt	nt	nt	i
COc1ccccc1N1CCN(C2CCCN(Cc3ccccc3OCCO)C2)CC1 (configuration not stated)	i	i	i	59	i	i
COC(CNC(=O)c1ccc(Cl)s1)c1ccco1 (configuration not stated)	nt	nt	nt	nt	nt	i
CCCCCCCCn1c(NS(=O)(=O)c2ccc3ccccc3c2)c(S(=O)(=O)c2ccc(C)cc2)c2nc3ccccc3nc21	nt	nt	nt	nt	nt	i
Oc1ccc(/C=N/Nc2ccnc3cc(Cl)ccc23)cc1O	nt	i	nt	i	nt	nt
CC(=O)NC(c1cccc([N+](=O)[O-])c1)c1ccc2cccnc2c1O (configuration not stated)	nt	194	nt	i	nt	i
Cc1nnc(SCC(=O)NC(=O)NC(C)(C)C)n1N	i	52	i	i	i	i
COC(=O)C1=C(c2ccc3ccccc3c2)C[C@@H]2CC[C@H]1N2C	nt	i	nt	nt	nt	i
Clc1ccc(C[n+]2csc3ccccc32)cc1	100	i	87	i	i	i
O=C(Cc1cccs1)Nc1cccc(-c2nc3cc4ccccc4cc3[nH]2)c1	i	77	i	i	i	i
O=C(Nc1sc2c(c1C(=O)NCCCO)CCCC2)c1ccccc1	i	i	i	i	i	i
CCNC(=S)NNC(=O)c1cc(-c2ccc(OC)cc2)nc2ccccc12	i	i	i	i	i	i
Cc1cc(C)cc(NC(=O)c2c(C)coc2C)c1	nt	nt	nt	nt	nt	i
O=C(Nc1sc2c(c1C(=O)O)CCC2)c1ccccc1	i	i	i	52	i	i
SMILES	Sa ugtP lethal	PfHsp40 rescue	Sa RN4220 lethal	DUSP3 inh	Mtb hypoxia rep	PriA SSB inh
CC(C)(C)c1csc(NC(=O)c2ccc(N3CCOCC3)c([N+](=O)[O-])c2)n1	nt	nt	nt	nt	nt	39
Cc1sc(NC(=O)c2ccc(N(C)C)cc2)c(C#N)c1C	nt	nt	nt	nt	nt	i
O=C(NC1(C(F)(F)F)NC(=O)N(Cc2ccccc2)C1=O)c1cccnc1 (configuration not stated)	i	i	i	i	i	i
COc1ccc(NC(=O)c2csc(Nc3ccc(OC(F)F)cc3)n2)cc1OC	nt	nt	nt	nt	nt	+
O=C(NC(=S)NNC(=O)[C@H]1C[C@@H]1c1ccccc1)c1cccc(F)c1	i	48.7	i	i	i	i
CC(C)c1ccc(C2NCc3ccccc3-n3cccc32)cc1 (configuration not stated)	i	i	i	i	i	i
CN(C)CCCNC(=O)C[C@H]1C[C@H](C(=O)N2CCCCC2)[C@@]2(C)c3[nH]c4cc(-c5ccco5)ccc4c3CCN2C1=O	i	i	i	nt	i	i
CCOC(=O)C1=C(COC(=O)c2ccc(OC)c(S(=O)(=O)N3CCOCC3)c2)NC(=O)NC1C (configuration not stated)	i	i	i	nt	18	i
Cc1ccc(C(C)CCN2CCC(n3nccc3NC(=O)c3ccccc3)CC2)o1 (configuration not stated)	i	i	i	53	i	i
O=c1c2cc(Br)ccc2nc(-c2ccc([N+](=O)[O-])cc2)n1O	i	160	i	i	i	i
O=C(Nc1nccs1)c1ccc(N2CCOCC2)c([N+](=O)[O-])c1	nt	i	nt	i	nt	i
CCCCCC(=O)NNC(=O)c1c(O)c2ccccc2n(CC)c1=O	i	i	i	i	i	i
NCCNC(=O)c1c(NC(=O)c2ccccc2)sc2c1CCCC2	i	i	i	54	i	i
CC1=C(C(=O)OCc2ccccc2)N2C(=O)[C@@H](NC(=O)COc3ccccc3)[C@H]2SC1	i	i	i	i	i	i
c1ccc2c(c1)nc1n2CCN1CCN1CCCC1	i	44	i	i	i	i
CN(C)CCCN(C(=O)c1ccc(S(=O)(=O)N(C)Cc2ccccc2)cc1)c1nc2c(F)cccc2s1	i	i	i	i	i	39!

Screening data deposited in PubChem by several laboratories.
